Test results: PubChem BioAssay (NCATS)
Records with an inconclusive call do not appear. Active and inactive are the calls of the source. The call rests on the fitted dose curve; in most records, active means well fitted activation curve with a large enough effect; inconclusive means small, poorly fitted or top-dose-only effect; inactive means no such curve, though single readings can be large or run the other way.

Experiment: Validation screen for small molecules that induce genotoxicity in human embryonic kidney (HEK293T) cells expressing luciferase-tagged ELG1 (AID 493106); further: 0% is about no effect
Conditions: luminescence; series mostly up to 46.1 µM; activity change, positive = ELG1 induction: at the top concentration
Text: NIH Molecular Libraries Probe Production Network [MLPCN]
NIH Chemical Genomics Center [NCGC]
Assay Provider: Kyungjae Myung, NHGRI, NIH
Keywords: MLPCN, qHTS, NCGC, genotoxicity, cancer
Cancer cells divide rapidly compared to normal cells in the body. During cell division, cancer cells need to duplicate their genome by DNA replication. The failure of genome duplication leads to cancer cells' death. Therefore, inhibitors of DNA replication could specifically kill cancer cells. Based on this concept, many chemotherapeutic agents were developed and have been used to treat cancer patients. However, there are a limited number of agents available in the clinical setting, and some of those that do exist have low efficacy and severe side effects. Therefore, if we can find the compounds that effectively block DNA replication either by directly damaging DNA or by inhibiting other cellular mechanisms, the options for cancer treatment will be broadened. With this in mind, we developed a quantitative high-throughput ELG1-luciferase reporter gene assay. Since the level of human ELG1 protein is enhanced in response to genetic stresses, increases in luciferase activity can be used to identify compounds that cause genetic stress.
For genotoxicity screening, 2,000 cells in 5 uL/well were dispensed into white, solid-bottom 1536-well plates using a solenoid-based dispenser. Following transfer of 23 nL compound or DMSO vehicle by a pin tool, the plates were incubated 16 hr at 37 °C and 5% CO2. 5 ul ONE-Glo (Promega) was then added to each plate and following a 30 min incubation at room temperature, luciferase activity was quantified on a ViewLux CCD-based plate reader.

Row | SMILES | activity change, positive = ELG1 induction
1 | COc1cc2ncnc(Nc3cccc(Cl)c3)c2cc1OC | -7.07% (inactive)
2 | CCCCS(=N)(=O)CCC(N)C(=O)O (centres undefined) | 2.95% (inactive)
3 | CCN(CC)CCn1c(=O)c(Cc2ccc(OC)cc2)nc2ccccc21 | -3.43% (inactive)
4 | CCN1CCCC1CNC(=O)c1cc(S(N)(=O)=O)ccc1OC (centres undefined) | -6.26% (inactive)
5 | O=C(O)C1CCCN(CCC=C(c2ccccc2)c2ccccc2)C1 (centres undefined) | -3.25% (inactive)
6 | CC1=C(C(=O)O)N2C(=O)[C@@H](NC(=O)C(N)c3ccccc3)[C@H]2SC1 (some centres undefined) | -6.8% (inactive)
7 | COc1cc2nc(N3CCCN(C)CC3)nc(NC3CCN(Cc4ccccc4)CC3)c2cc1OC | -26.5% (inactive)
8 | NC(=O)c1cccc(N)c1 | -3.13% (inactive)
9 | CC(C)NCC(O)c1ccc(NS(C)(=O)=O)cc1 (centres undefined) | -8.37% (inactive)
10 | NC(=O)c1ccc2[nH]ccc2c1 | 4.12% (inactive)
11 | Cc1ccc(S(=O)(=O)N[C@@H](Cc2ccccc2)C(=O)CCl)cc1 | -20.2% (inactive)
12 | CCN(CC)CC#CCOC(=O)C(O)(c1ccccc1)C1CCCCC1 (centres undefined) | -5.69% (inactive)
13 | N[C@@H](Cc1ccc(O)c(O)c1)C(=O)O | -6.05% (inactive)
14 | CC1CC2C3CCC4=CC(=O)C=C[C@]4(C)[C@@]3(F)[C@@H](O)C[C@]2(C)[C@@]1(O)C(=O)CO (some centres undefined) | 4.39% (inactive)
